Source: PubChem (several laboratories)
This is a sample that favours compounds with a hit; in the whole collection about 4.4% have one here.
PfHsp90 yeast 2: inhibits growth of yeast expressing Plasmodium falciparum Hsp90 | S. cerevisiae expressing PfHsp90, BacTiter-Glo ATP, 48 h; yeast lacking PDR1 and PDR3 efflux regulators | inhibition, % at 9.4 µM | hit rate 0.32% among 310,000;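 active means every replicate shows inhibition above about 80%, whatever the replicate mean, limit read from the data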;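 further: 0% = DMSO neutral controls and 100% = 20 µM radicicol positive controls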
tim10-1 inh: tim10-1 yeast growth inhibition; hit rate 2.2% among 330,000; inhibition, % at 20 µM; AID 463190; S. cerevisiae tim10-1 ts strain growth, BacTiter-Glo, 24 h;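 active means inhibition of at least 40%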;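 further: mutant grown at 25 °C; 0% = DMSO wells with yeast and 100% = wells holding no yeast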
tim23-1 inh: growth inhibitors of tim23-1 mutant yeast. AID 463212. hit rate 1.3% among 330,000. inhibition, % at 20 µM. S. cerevisiae tim23-1 growth, BacTiter-Glo luminescence, 24 h;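 active means growth inhibition of the mutant yeast at or above 50%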;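 further: temperature-sensitive mutant grown at 25 °C; plate controls were DMSO-treated mutant yeast for no effect and medium wells lacking yeast for full effect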
TIM10 inh: growth inhibitors of TIM10 yeast strain; S. cerevisiae TIM10 strain growth, BacTiter-Glo luminescence, 24 h; inhibition, % at 10 µM; hit rate 1.4% among 330,000;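 active means inhibition of 40% or more at the single tested concentration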;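 further: wild-type TIM10 isogenic control strain grown at permissive 25 °C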
Mot1-301 SUMO: inhibitors of SUMOylation pathway: yeast Mot1-301 growth rescue; S. cerevisiae Mot1-301 growth rescue, ATP luminescence, 38.5C; percent above DMSO median, 100 means doubled; growth rescue, % at 18.8 µM; hit rate 1% among 320,000; AID 2716;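 active means every valid replicate shows activation above 250% relative to neutral control wells; inactive means the rest, any valid replicate at or below 250%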;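 further: OY570 slx delta 5 strain wells were the positive control but not used for scaling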
Yeast Mot1 SUMO: yeast SUMO pathway inhibition in dose response. shares compounds with Mot1-301 SUMO. S. cerevisiae Mot1-301 galactose growth, ATP luminescence, 24 h; -100 = growth of slx-deleted rescue strain. growth activity, percent, % at 42 µM. 2,300 tested, under 10 active. AID 493004;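 active means Signal drops as the depositor expects, and the fitted half-maximal dose is no more than ten times the top valid tested dose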;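 further: more negative values mean stronger growth rescue toward the control strain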
* = called active by the depositor; · = no result given; + = active, no number; [ ] = remark or other dose.

SMILES	PfHsp90 yeast 2	tim10-1 inh	tim23-1 inh	TIM10 inh	Mot1-301 SUMO	Yeast Mot1 SUMO
O=S(=O)(Cc1cc(-c2ccccc2)no1)c1ccccc1	15.9	-8.9	19.4	-5.5	642.6*	-0.1
CCCOc1ccc(C(=O)NCc2ccco2)cc1	-2.2	4.5	14.4	-16.4	684.5*	-0.2
CCC(C)NCCCCOc1cc(C)cc(C(C)C)c1 (centres undefined)	1.5	-61.4	-21.3	-42.6	401.4*	-0.1
CN(C)C(/C=C/Nc1cccc(Br)c1)=C(C#N)C#N	8.9	15.3	12.9	-15.4	432.9*	0.7
CCN1CCN(CC(=O)N2N=CCC2c2ccccc2)CC1 (centres undefined)	6.4	2.6	-11.9	7.0	805.3*	0.0
O=C(CSc1nc2ccccc2c(=O)n1-c1ccc(F)cc1F)Nc1ccc2c(c1)CCC2	-7.5	32.5	16.8	-0.9	2.1	·
Cc1ccc(NS(=O)(=O)c2ccc(NC(=O)C3CCCO3)cc2)cc1 (centres undefined)	·	-0.5	14.7	12.4	469.1*	0.2
CN(C(=O)CSc1nnc(-c2cccc(F)c2)n1N)C1CCS(=O)(=O)C1 (centres undefined)	20.6	7.0	-0.2	-11.5	400.9*	0.5
CCN(CC)C(=O)C1CCCN(c2ccc([N+](=O)[O-])cc2/C=N/NC(=O)c2cccc(Br)c2)C1 (centres undefined)	56.1	30.9	11.4	7.2	648.2*	-0.1
O=C(c1ccc(Cl)cc1Cl)N1CCC(C(=O)N2CCOCC2)CC1	6.7	-12.6	-12.6	0.7	10.9	·
CCOC(=O)c1ccc(NC(=S)NCCCN2CCOCC2)cc1	3.5	-3.2	6.1	8.2	621.6*	0.4
Cc1nnc(SCC(=O)Nc2ccc(-c3nc4ccccc4s3)cc2)s1	7.6	·	·	·	13.5	·
O=C(/C=C/c1ccc(Cl)cc1)NCc1ccncc1	14.8	7.3	-16.3	0.2	566.4*	1.2
Cc1noc(C)c1Cc1ccc(O)cc1	·	6.1	-2.6	6.2	472.1*	-0.8
COc1ccc(-c2nc(NC(=O)CCNC(=O)c3ccco3)sc2C)cc1	-2.1	-5.9	27.9	9.3	368.0*	0.3
COC(=O)c1cccc(NC(=O)c2ccc[n+]([O-])c2)c1	16.1	-7.5	13.2	-8.0	561.0*	0.5
CN(C)CC/C=C1/c2cc(F)ccc2Sc2ccc(Cl)cc21	-19.1	14.6	4.3	20.7	738.2*	0.0
O=C(O)C(F)=C1c2ccccc2-c2ccccc21	·	-1.7	10.1	3.6	3.2	·
O=C(NCCNc1ccc(Cl)cc1[N+](=O)[O-])c1ccccc1F	7.3	19.2	24.7	-2.5	473.7*	0.3
O=C(CN1CCN(CC(=O)c2ccccc2)CC1)c1ccccc1	17.5	·	·	·	·	·
CCN(CC)C(=O)[C@H]1CC(CC(=O)NC/C=C(\C)CCC=C(C)C)C(=O)N2CCc3c([nH]c4ccccc34)[C@]12C (some centres undefined)	-19.6	25.8	21.0	7.4	9.1	·
COc1ccc(CC(=O)Oc2ccc(C)cc2Br)cc1S(=O)(=O)N1CCOCC1	-9.0	12.5	5.9	-17.2	-4.6	·
O=C(Nc1nc2ccccc2s1)c1cccc(S(=O)(=O)N2CCc3ccccc32)c1	5.9	24.6	32.5	15.9	+	0.5
COCCCN(C(=O)CC1OC(=O)c2ccccc21)c1c(N)n(Cc2ccccc2)c(=O)[nH]c1=O (centres undefined)	-27.7	-4.3	10.3	1.1	3.1	·
Cc1cc(C)c2c(=O)[nH]cnc2n1	-2.1	5.7	-9.5	1.0	997.5*	0.0
SMILES	PfHsp90 yeast 2	tim10-1 inh	tim23-1 inh	TIM10 inh	Mot1-301 SUMO	Yeast Mot1 SUMO
CCOc1ccc(-c2nc3n(c(=O)c2C#N)CCS3)cc1	2.6	31.4	-15.0	22.0	438.6*	0.3
O=C(CSc1ccc(Cl)cc1)N1N=CCC1c1ccccc1 (centres undefined)	-16.0	13.2	11.8	16.1	7.7	·
CC(=O)N1CCc2cc(S(=O)(=O)CCC(=O)N3CCN(C(=O)c4ccco4)CC3)ccc21	6.9	7.9	15.5	12.0	436.3*	0.1
Cc1cc(S(=O)(=O)N2CCCCC2CCNC(=O)C(=O)NCC2CCCO2)ccc1F (centres undefined)	17.5	14.4	12.3	1.9	390.5*	-0.2
O=C(COC(=O)C12CC3CC(CC(O)(C3)C1)C2)Nc1cccc(Br)c1	-98.2	19.6	20.1	4.1	·	·
Cc1cccnc1Nc1nc(-c2ccc(F)cc2)cs1	13.0	19.7	47.1	36.5	1.2	·
COc1ccc(N2CCN(CCCNC(=O)C(=O)c3c(C)[nH]c4ccccc34)CC2)cc1	16.3	-2.7	1.8	11.1	413.1*	0.1[21 µM]
O=c1c(Cl)c(O)c2cccc3c4ccccc4n1c23	1.1	16.1	19.6	9.4	-4.4	·
O=C(NCCCN1CCOCC1)C1CCC(=O)N1CCc1ccccc1 (centres undefined)	-21.5	-16.9	-12.7	-7.8	407.9*	-0.8
CSc1ccccc1C(=O)Nc1cccc([N+](=O)[O-])c1	·	21.2	27.9	26.5	25.9	·
Cc1cc(C)nc(SCC2COc3ccccc3O2)n1 (centres undefined)	-8.0	1.1	1.9	9.4	393.5*	0.6
CCOC(=O)C1CCN(C(=O)c2sccc2Cl)CC1	-3.9	-21.4	8.3	-10.7	567.0*	0.5
CC1CCCCN1S(=O)(=O)c1ccc2c(c1)C(C)(C)C(=O)N2C (centres undefined)	16.4	16.1	25.3	6.3	-3.3	·
CC1CCCCN1S(=O)(=O)c1cccc2nonc12 (centres undefined)	0.8	-8.8	-8.4	3.1	2.3	·
CC(OC(=O)c1ccc(CN2CCCC2=O)cc1)C(=O)Nc1ccc(Cl)cc1 (centres undefined)	·	18.9	6.6	15.2	1.7	·
Nn1c(SCC(=O)NNC(=O)c2ccccc2)nnc1-c1ccccc1F	·	-11.0	-1.1	-4.4	-17.0	·
COc1ccc(CCNC(=O)c2cc(-c3ccco3)on2)cc1OC	3.7	-6.5	7.8	-9.6	566.1*	-0.8
CC(C)c1ccccc1NC(=O)CNCCc1ccc(C(F)(F)F)cc1	24.2	22.4	30.7	23.0	-44.0	·
CC(C)C(OC(=O)CN1C(=O)COc2ccccc21)C(=O)NC1CCCC1 (centres undefined)	20.6	20.5	21.5	9.0	783.7*	-0.2
CCC(C)[C@H](NC(=O)OC(C)(C)C)C(=O)NCC1CCC(C(=O)N[C@@H](Cc2ccccc2)C(=O)O)CC1 (some centres undefined)	0.5	8.6	0.0	5.5	628.5*	-0.7
COc1ccc(NC(=O)CN2CCCC2c2cccs2)cc1S(=O)(=O)N1CCCCC1 (centres undefined)	-11.4	14.9	21.6	7.4	-6.2	·
